Among the data in PubChem BioAssay (NCI) are growth values, retold here.

Some test systems named below: T-47D breast; BT-549 breast; MDA-MB-435 melanoma; SW-620 colon; MCF7 breast; HCT-116 colon; HCC-2998 colon; KM12 colon.
Assay in all cases: NCI-60 one-dose screen, 48 h (100 = growth as untreated, 0 = no growth, -100 = all killed)
Common to all, as to settings: 10 µM unless noted

Each structure is given as a SMILES string. This is part of a sample that, as a whole, favours compounds with a hit. Of some 83,000 tested, about 20% had one in any assay.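 Compound tested at a single concentration for 48 hours in 96-well plates; a percent growth value below 10 was scored as active.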 Values without a mark were called inactive. Calls of active or inactive are those of the source.

In the case of `N#Cc1ccc(O)c(C2=NCC(Cc3ccccc3)O2)c1` (stereo not given), the growth in the test on T-47D breast is -1.96% (active); in the test with BT-549 breast, 37.7%; in the test on MDA-MB-435 melanoma, 64.5%; in the test on SW-620 colon, 40.2%; with MCF7 breast, 39%; with HCT-116 colon, 14.9%. Further, the growth was 72.3% in the test on HCC-2998 colon and 40.9% in the test with KM12 colon.
On to `CC1(C)NCCC[C@]2(C)[C@H]3CC[C@H]4[C@H]5[C@H](C(=O)/C=C/c6cccnc6)CCC[C@]5(CO)CC[C@@]4(C)[C@]3(C)CC[C@@H]12`, for which the growth with T-47D breast was 81.3%; in the test on BT-549 breast, 88.2%; with MDA-MB-435 melanoma, 70.8%; in the test with SW-620 colon it was 7.51% (active); in the test with MCF7 breast, 22.1%; in the test on HCT-116 colon it was 37.2%. The growth in the test with HCC-2998 colon was 19.7%; with KM12 colon, 39.8%.
Take `COC(=O)c1c2c(n3ccccc13)C(=O)c1ccccc1C2=O`: the growth is 73.4% in the test with T-47D breast; 68.1% in the test with BT-549 breast; 84.6% in the test on MDA-MB-435 melanoma; 40.9% in the test on SW-620 colon; 42.5% in the test with MCF7 breast; 27.9% in the test with HCT-116 colon. In addition, the growth was 88.3% with HCC-2998 colon and 49.7% with KM12 colon.
As to `CN(CCC(=O)c1ccccc1)CCC(=O)c1ccccc1`, the growth in the test on T-47D breast was 113%; with BT-549 breast it was 79.7%; in the test on MDA-MB-435 melanoma it was 102%; in the test on SW-620 colon it was 99.8%; in the test on MCF7 breast, 70.2%; with HCT-116 colon, 93.3%. Also, the growth is 93.3% in the test with HCC-2998 colon and 98.7% in the test on KM12 colon.
For the molecule `Nc1nc(N)c2c(n1)NC(c1cccc(Nc3ccnc4cc(C(F)(F)F)ccc34)c1)CC(c1ccc(Br)cc1)=N2` (stereo not given), the growth was 68.9% in the test on T-47D breast; 114% in the test with BT-549 breast; -25.8% (active) in the test with MDA-MB-435 melanoma; 31.1% in the test on SW-620 colon; 17.3% in the test with MCF7 breast; 16.2% in the test with HCT-116 colon. Also, the growth in the test on HCC-2998 colon is 55.1%; in the test with KM12 colon, 28.3%.
As to `CCO/C=N/C1=C(C#N)C(c2ccc(F)cc2)c2sc3c(F)cccc3c2O1` (stereo not given), the growth was 40.6% in the test on T-47D breast; 48.5% in the test on BT-549 breast; -23.7% (active) in the test with MDA-MB-435 melanoma; 20.6% in the test on SW-620 colon; 15.7% in the test with MCF7 breast; 39% in the test on HCT-116 colon. The growth in the test on HCC-2998 colon is 77%; in the test with KM12 colon it was 32.5%.
Take `C/C(=N\O)c1ccc(NC(=O)CSc2nnc(-c3cc(-c4ccc(S(N)(=O)=O)cc4)nc4ccccc34)n2-c2ccccc2)cc1`: the growth was 36.6% with T-47D breast; 67.9% with BT-549 breast; 69.5% in the test on MDA-MB-435 melanoma; 74.7% in the test with SW-620 colon; 44.6% with MCF7 breast; 53.2% in the test on HCT-116 colon. Further, the figures for the growth in the test with HCC-2998 colon and in the test with KM12 colon were 87.5% and 65%, respectively.
With `CCC1S/C(=N\N=C(\C)c2cc3cc(Cl)ccc3o2)N(c2ccccc2)C1=O` (stereo not given), the growth was 88.5% with T-47D breast; 119% in the test on BT-549 breast; 96.4% in the test on MDA-MB-435 melanoma; 90% in the test on SW-620 colon; 100% with MCF7 breast; 84.2% with HCT-116 colon. The growth with HCC-2998 colon was 83.2%; in the test on KM12 colon it was 91.6%.
For `CCCCCCCCCCCCCCCCCCOc1ccccc1CC(=O)NCC[N+]1(C)CCCCC1`, the growth with T-47D breast was 75.3%; in the test on BT-549 breast, 74.9%; with MDA-MB-435 melanoma, 60.5%; in the test with SW-620 colon it was 63.8%; with MCF7 breast, 53.3%; in the test with HCT-116 colon, 57.4%. Further, the growth in the test with HCC-2998 colon was 32.2%; in the test on KM12 colon it was 28.8%.
Regarding `CC(=O)O[C@H]1C[C@@H]2C(C)(C)C(=O)CC[C@@]2(C)c2ccc(C(C)C)cc21`, the growth in the test with T-47D breast is 102%; in the test with BT-549 breast it was 101%; in the test with MDA-MB-435 melanoma, 100%; in the test on SW-620 colon, 104%; with MCF7 breast it was 107%; in the test on HCT-116 colon, 105%. Also, the growth in the test on HCC-2998 colon was 107%; with KM12 colon, 97.7%.
`COc1cccc(Nc2ncnc3cc(NC(=O)CCl)ccc23)c1`: the growth in the test on T-47D breast is -32.6% (active); in the test on BT-549 breast, -28.7% (active); in the test with MDA-MB-435 melanoma, -82% (active); in the test on SW-620 colon it was -73.6% (active); with MCF7 breast, -8.63% (active); in the test with HCT-116 colon, -53.8% (active). The growth in the test on HCC-2998 colon was 23%; in the test with KM12 colon, -68.5% (active).
Regarding `CO[C@H]1CC(=O)n2c3ccccc3c3c4c(c5c6ccccc6n1c5c32)C(=O)NC4=O`, the growth with T-47D breast was 11.1%; with BT-549 breast it was 68.6%; in the test with MDA-MB-435 melanoma, 48.5%; with SW-620 colon, 32.8%; with MCF7 breast, 20.1%; in the test on HCT-116 colon, 55.6%. For the same molecule, the growth was 93.7% with HCC-2998 colon and 29.9% in the test on KM12 colon.
As to `S=c1[nH]c(=S)c2c(-c3ccccc3)c(-c3ccccc3)oc2[nH]1`, the growth was 91.4% in the test on T-47D breast; 119% in the test with BT-549 breast; 97.3% with MDA-MB-435 melanoma; 101% in the test on SW-620 colon; 94.3% in the test with MCF7 breast; 97.9% with HCT-116 colon. For the same molecule, the figures for the growth with HCC-2998 colon and in the test with KM12 colon were 101% and 102%, respectively.
Turning to `COc1ccc(C(=O)N2c3ccccc3Sc3ccccc32)c(C(F)(F)F)c1`, the growth in the test on T-47D breast is 52.3%; in the test on BT-549 breast, 10.7%; in the test on MDA-MB-435 melanoma it was -25% (active); with SW-620 colon it was 24.7%; in the test on MCF7 breast, 17%; in the test on HCT-116 colon, 6.57% (active). For the same molecule, the growth in the test on HCC-2998 colon is 26%; in the test on KM12 colon, 18%.
As to `C=C(C)[C@@H]1CC[C@]2(C)[C@H](CC=C3[C@@H]4CC(C)(C)CC[C@]4(CO)CC[C@]32C)[C@@]1(C)CCCN`, the growth in the test with T-47D breast was -26.5% (active); in the test on BT-549 breast, 64.6%; in the test on MDA-MB-435 melanoma, -84% (active); in the test on SW-620 colon it was -81.9% (active); in the test on MCF7 breast, -41.4% (active); with HCT-116 colon, -79.6% (active). Besides, the figures for the growth in the test on HCC-2998 colon and with KM12 colon were -76% (active) and -53.9% (active), respectively.
